Laboratory results as given in the supplement of paper PMC10849652.
The full data set covers some 8,800 targets. This sample favours those with a hit. About 0.5% of all pairs of compound and target were hits.

Columns and labels:
Assay in all cases: log2 fold change, soluble protein after heating vs DMSO (PISA); higher = thermal stabilisation; K562 lysate, 10 uM; active = over 0.2 and 3.5 SD of the protein, either way, in both replicates (recomputed)
alvocidib = compound: CN1CC[C@H](c2c(O)cc(O)c3c(=O)cc(-c4ccccc4Cl)oc23)[C@H](O)C1 [alvocidib]
Procedure, shortened: (§1)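 Quantification was by TMTpro 16plex LC-MS/MS with equalised channel sums, applied to the supernatant after 21,000xg for 90 min. Samples were crude K562 extract at 1 mg/mL protein in PBS pH 7.4 with 1 mM MgCl2, treated with 10 μM compound for 30 min, heated for 3 min across 48°C-58°C, pooled and brought to 0.5% NP-40 at 4°C. Values are log-two fold changes in thermal stability relative to solvent controls, from duplicates.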

Tubastatin A = compound: CN1CCc2c(c3ccccc3n2Cc2ccc(C(=O)NO)cc2)C1 [Tubastatin A]
Procedure, shortened: as §1

[1] = compound: CNC(=O)C1=CC=CC=C1NC2=NC(=NC=C2Cl)NC3=C(C=C(C=C3)N4CCOCC4)OC
Procedure, shortened: as §1

[2] = compound: CNc1nc(-c2ccc3c(N)n[nH]c3c2)cc(N2C[C@@H](C(=O)NC3CCCCC3)CC[C@H]2C)n1
Procedure, shortened: as §1

encorafenib = compound: COC(=O)N[C@@H](C)CNc1nccc(-c2cn(C(C)C)nc2-c2cc(Cl)cc(NS(C)(=O)=O)c2F)n1 [encorafenib]
Procedure, shortened: as §1

[3] = compound: COC(=O)[C@H](CCSC)NC(=O)C1=C(C=C(C=C1)NC[C@H](CS)N)C2=CC=CC=C2
Procedure, shortened: as §1

alisertib = compound: COc1cc(Nc2ncc3c(n2)-c2ccc(Cl)cc2C(c2c(F)cccc2OC)=NC3)ccc1C(=O)O [alisertib]
Procedure, shortened: as §1

[4] = compound: COc1cc2nc(-c3cc(F)ccc3O)nc(N[C@@H]3CNC[C@H]3C(C)(C)O)c2cc1OC
Procedure, shortened: as §1

gefitinib = compound: COc1cc2ncnc(Nc3ccc(F)c(Cl)c3)c2cc1OCCCN1CCOCC1 [gefitinib]
Procedure, shortened: as §1

lapatinib = compound: CS(=O)(=O)CCNCc1ccc(-c2ccc3ncnc(Nc4ccc(OCc5cccc(F)c5)c(Cl)c4)c3c2)o1 [lapatinib]
Procedure, shortened: as §1

pictilisib = compound: CS(=O)(=O)N1CCN(Cc2cc3nc(-c4cccc5[nH]ncc45)nc(N4CCOCC4)c3s2)CC1 [pictilisib]
Procedure, shortened: as §1

crizotinib = compound: C[C@@H](Oc1cc(-c2cnn(C3CCNCC3)c2)cnc1N)c1c(Cl)ccc(F)c1Cl [crizotinib]
Procedure, shortened: as §1

[5] = compound: C[C@H](C1=CC=C(C=C1)C(=O)NC2=C3C=CNC3=NC=C2)N
Procedure, shortened: as §1

duvelisib = compound: C[C@H](Nc1ncnc2nc[nH]c12)c1cc2cccc(Cl)c2c(=O)n1-c1ccccc1 [duvelisib]
Procedure, shortened: as §1

gandotinib = compound: Cc1cc(Nc2cc(CN3CCOCC3)c3nc(C)c(Cc4ccc(Cl)cc4F)n3n2)n[nH]1 [gandotinib]
Procedure, shortened: as §1

tozasertib = compound: Cc1cc(Nc2cc(N3CCN(C)CC3)nc(Sc3ccc(NC(=O)C4CC4)cc3)n2)n[nH]1 [tozasertib]
Procedure, shortened: as §1

doramapimod = compound: Cc1ccc(-n2nc(C(C)(C)C)cc2NC(=O)Nc2ccc(OCCN3CCOCC3)c3ccccc23)cc1 [doramapimod]
Procedure, shortened: as §1

bafetinib = compound: Cc1ccc(NC(=O)c2ccc(CN3CC[C@H](N(C)C)C3)c(C(F)(F)F)c2)cc1Nc1nccc(-c2cncnc2)n1 [bafetinib]
Procedure, shortened: as §1

[6] = compound: Cc1cccc(CC(=O)N2CCc3c2ccc(-c2cn(C)c4ncnc(N)c24)c3F)n1
Procedure, shortened: as §1

defactinib = compound: CNC(=O)c1ccc(Nc2ncc(C(F)(F)F)c(NCc3nccnc3N(C)S(C)(=O)=O)n2)cc1 [defactinib]
Procedure, shortened: as §1

Measured: log2 fold change

MAN2B2 (UniProt Q9Y2E5)
active: [5] 0.595 | [6] -0.546
inactive: alvocidib 0.199 | Tubastatin A 0.029 | [1] -0.006 | [2] 0.059 | encorafenib -0.004 | [3] 0.073 | alisertib 0.032 | [4] 0.049 | gefitinib -0.017 | lapatinib 0.01 | pictilisib 0.021 | crizotinib 0 | duvelisib -0.018 | gandotinib -0.38 | tozasertib 0.003 | doramapimod -0.028 | bafetinib -0.12

LYN isoform 2 (UniProt P07948)
active: gandotinib 0.891
inactive: alvocidib 0.138 | Tubastatin A -0.153 | [1] 0.175 | [2] 0.014 | encorafenib -0.063 | [3] 0.301 | alisertib 0.229 | gefitinib 0.054 | crizotinib 0.049 | [5] 0.026 | duvelisib -0.357 | tozasertib 0.126 | doramapimod -0.076 | [6] -0.006

MPP5 (UniProt Q8N3R9)
inactive: alvocidib 0.066 | Tubastatin A -0.08 | [1] -0.051 | defactinib 0.034 | [2] 0.045 | encorafenib 0.073 | [3] 0.114 | alisertib -0.217 | gefitinib -0.139 | pictilisib -0.091 | crizotinib -0.028 | [5] -0.003 | duvelisib -0.017 | gandotinib 0.01 | tozasertib -0.033 | doramapimod 0.115 | bafetinib -0.043 | [6] 0.099

MAP4K2 (UniProt Q12851)
Chain of UniProt Q12851 (Q12851 whole entry, looked up): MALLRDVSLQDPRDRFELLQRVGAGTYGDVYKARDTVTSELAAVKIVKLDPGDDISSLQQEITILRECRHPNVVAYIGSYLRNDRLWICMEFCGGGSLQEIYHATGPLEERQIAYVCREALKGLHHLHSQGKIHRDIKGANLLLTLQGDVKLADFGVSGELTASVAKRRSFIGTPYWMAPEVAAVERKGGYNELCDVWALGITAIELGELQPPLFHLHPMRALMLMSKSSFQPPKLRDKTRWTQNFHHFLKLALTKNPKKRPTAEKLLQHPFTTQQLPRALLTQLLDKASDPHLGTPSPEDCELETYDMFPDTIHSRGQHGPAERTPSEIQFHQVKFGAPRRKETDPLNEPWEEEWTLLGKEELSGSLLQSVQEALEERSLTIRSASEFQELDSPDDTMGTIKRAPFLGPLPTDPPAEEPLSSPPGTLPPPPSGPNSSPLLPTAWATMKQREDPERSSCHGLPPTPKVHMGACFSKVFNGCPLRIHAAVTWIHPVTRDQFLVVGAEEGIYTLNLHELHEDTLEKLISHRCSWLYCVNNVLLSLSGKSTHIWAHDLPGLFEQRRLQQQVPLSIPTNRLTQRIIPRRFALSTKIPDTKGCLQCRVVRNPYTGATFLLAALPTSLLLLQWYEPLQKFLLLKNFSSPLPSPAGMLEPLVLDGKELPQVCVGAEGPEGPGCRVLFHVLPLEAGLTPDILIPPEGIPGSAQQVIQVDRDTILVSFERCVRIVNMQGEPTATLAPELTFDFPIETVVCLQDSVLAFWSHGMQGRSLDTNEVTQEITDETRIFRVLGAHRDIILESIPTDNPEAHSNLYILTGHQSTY
inactive: alvocidib 0.111 | Tubastatin A -0.189 | [1] -0.02 | defactinib 0.086 | [2] 0.055 | encorafenib -0.183 | [3] -0.234 | [4] 0.219 | lapatinib -0.164 | pictilisib 0.126 | [5] 0.145 | duvelisib 0.077 | gandotinib 0.273 | tozasertib 0.054 | doramapimod 0.035 | bafetinib -0.126 | [6] -0.015

MAPKAPK2 (UniProt P49137)
Chain of UniProt P49137 (P49137 whole entry, looked up): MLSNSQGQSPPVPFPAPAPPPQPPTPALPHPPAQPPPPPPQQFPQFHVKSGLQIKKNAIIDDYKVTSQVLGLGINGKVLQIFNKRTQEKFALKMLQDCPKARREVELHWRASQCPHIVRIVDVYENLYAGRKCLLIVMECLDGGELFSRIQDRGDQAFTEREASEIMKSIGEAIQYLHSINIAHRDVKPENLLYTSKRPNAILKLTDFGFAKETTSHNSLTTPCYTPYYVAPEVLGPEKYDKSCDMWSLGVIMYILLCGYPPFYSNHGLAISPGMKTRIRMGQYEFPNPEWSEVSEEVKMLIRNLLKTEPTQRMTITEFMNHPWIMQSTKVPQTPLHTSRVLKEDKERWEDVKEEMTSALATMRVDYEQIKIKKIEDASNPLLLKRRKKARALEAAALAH
inactive: alvocidib 0.069 | Tubastatin A -0.078 | [1] 0.077 | defactinib -0.059 | [2] 0.025 | encorafenib -0.026 | [3] 0.046 | alisertib -0.023 | [4] 0.114 | gefitinib -0.013 | lapatinib -0.04 | pictilisib -0.05 | crizotinib -0.014 | [5] 0.046 | duvelisib 0.033 | gandotinib -0.03 | tozasertib 0.004 | doramapimod 0.092 | bafetinib -0.037 | [6] 0.018

MAP4 isoform 5 (UniProt P27816)
Chain of UniProt P27816 (P27816 whole entry, looked up): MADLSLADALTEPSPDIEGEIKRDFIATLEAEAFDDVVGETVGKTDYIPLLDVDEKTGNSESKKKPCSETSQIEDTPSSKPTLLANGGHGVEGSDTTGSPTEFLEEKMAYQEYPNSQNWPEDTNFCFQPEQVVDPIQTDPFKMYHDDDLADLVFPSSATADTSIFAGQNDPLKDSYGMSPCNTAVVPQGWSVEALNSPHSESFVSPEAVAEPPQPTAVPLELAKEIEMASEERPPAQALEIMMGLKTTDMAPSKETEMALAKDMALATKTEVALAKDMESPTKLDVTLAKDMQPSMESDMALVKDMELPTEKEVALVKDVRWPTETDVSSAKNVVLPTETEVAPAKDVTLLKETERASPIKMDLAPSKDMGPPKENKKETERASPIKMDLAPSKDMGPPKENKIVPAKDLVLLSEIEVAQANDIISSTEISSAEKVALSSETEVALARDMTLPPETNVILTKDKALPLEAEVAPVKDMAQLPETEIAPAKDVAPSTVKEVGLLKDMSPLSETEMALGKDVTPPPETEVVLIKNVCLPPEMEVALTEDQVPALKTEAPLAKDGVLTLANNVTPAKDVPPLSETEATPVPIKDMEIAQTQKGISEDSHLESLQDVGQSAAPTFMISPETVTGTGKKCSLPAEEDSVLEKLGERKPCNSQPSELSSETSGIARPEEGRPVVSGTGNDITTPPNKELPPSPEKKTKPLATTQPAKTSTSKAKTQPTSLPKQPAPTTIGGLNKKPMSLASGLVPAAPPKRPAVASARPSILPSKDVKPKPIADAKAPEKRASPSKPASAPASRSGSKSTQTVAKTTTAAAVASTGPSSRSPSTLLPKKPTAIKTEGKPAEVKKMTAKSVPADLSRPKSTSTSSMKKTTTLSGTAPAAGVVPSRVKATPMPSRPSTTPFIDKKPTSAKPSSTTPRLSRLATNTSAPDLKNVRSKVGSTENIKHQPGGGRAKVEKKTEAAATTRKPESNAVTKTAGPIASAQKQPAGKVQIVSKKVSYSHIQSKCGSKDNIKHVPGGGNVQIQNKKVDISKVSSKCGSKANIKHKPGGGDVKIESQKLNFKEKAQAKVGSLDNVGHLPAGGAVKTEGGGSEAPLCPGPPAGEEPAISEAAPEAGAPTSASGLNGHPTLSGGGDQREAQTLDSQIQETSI
inactive: Tubastatin A 0.077 | [1] 0.087 | defactinib -0.086 | [2] 0.138 | encorafenib -0.051 | [3] -0.025 | alisertib 0.047 | [4] -0.028 | gefitinib 0.039 | lapatinib -0.089 | pictilisib -0.008 | crizotinib -0.034 | duvelisib 0.159 | tozasertib 0.008 | doramapimod -0.061 | bafetinib 0.081

LEPROT (UniProt O15243)
Chain of UniProt O15243 (O15243 whole entry, looked up): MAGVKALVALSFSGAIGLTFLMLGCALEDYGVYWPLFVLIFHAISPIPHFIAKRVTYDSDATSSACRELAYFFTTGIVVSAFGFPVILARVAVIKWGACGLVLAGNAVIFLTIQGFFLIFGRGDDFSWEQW
inactive: alvocidib 0.006 | Tubastatin A 0.01 | [1] 0 | encorafenib -0.003 | [3] 0.01 | [4] 0.022 | lapatinib -0.058 | pictilisib 0 | crizotinib -0.069 | [5] -0.019 | gandotinib 0.054 | tozasertib -0.116 | doramapimod 0 | bafetinib -0.067 | [6] 0.056

LRRIQ1 (UniProt Q96JM4)
inactive: Tubastatin A -0.096 | defactinib -0.031 | [4] -0.037 | lapatinib 0.04 | crizotinib -0.278 | doramapimod -0.073

KLC1 isoform 10 (UniProt Q07866)
inactive: [1] 0.147 | encorafenib 0.06 | [3] -0.109 | pictilisib -0.167 | tozasertib 0.016 | bafetinib 0.032

MINDY1 isoform 3 (UniProt Q8N5J2)
inactive: Tubastatin A 0.093 | [1] -0.031 | defactinib 0.021 | [2] -0.054 | encorafenib 0.03 | [3] -0.053 | alisertib 0.001 | [4] 0.103 | gefitinib 0.134 | lapatinib -0.002 | pictilisib 0 | crizotinib -0.045 | duvelisib 0.051 | tozasertib -0.036 | doramapimod 0.051 | bafetinib -0.11

MMS22L (UniProt Q6ZRQ5)
inactive: alvocidib 0.068 | [1] -0.011 | defactinib 0.06 | [2] -0.03 | encorafenib -0.007 | [3] 0.017 | alisertib -0.004 | [4] 0.055 | gefitinib 0.035 | lapatinib -0.101 | pictilisib -0.034 | crizotinib 0.113 | [5] 0.065 | duvelisib -0.106 | gandotinib -0.169 | tozasertib 0.087 | doramapimod -0.018 | bafetinib -0.152 | [6] -0.029

MEGF8 (UniProt Q7Z7M0)
inactive: alvocidib 0.03 | Tubastatin A 0.156 | [1] 0.058 | [2] -0.051 | encorafenib -0.01 | [3] 0.131 | pictilisib -0.015 | crizotinib 0.113 | [5] -0.077 | duvelisib -0.167 | gandotinib -0.101 | tozasertib 0.02 | doramapimod -0.028 | bafetinib 0.068 | [6] -0.011

KIF18B (UniProt Q86Y91)
inactive: [2] -0.067 | encorafenib -0.159 | [3] -0.04 | [4] 0.046 | lapatinib -0.024 | crizotinib -0.008 | duvelisib 0.068 | tozasertib -0.161 | doramapimod 0.077

LRPPRC (UniProt H7C3W8)
inactive: defactinib -0.063

KIF2A isoform 2 (UniProt O00139)
Chain of UniProt O00139 (O00139 whole entry, looked up): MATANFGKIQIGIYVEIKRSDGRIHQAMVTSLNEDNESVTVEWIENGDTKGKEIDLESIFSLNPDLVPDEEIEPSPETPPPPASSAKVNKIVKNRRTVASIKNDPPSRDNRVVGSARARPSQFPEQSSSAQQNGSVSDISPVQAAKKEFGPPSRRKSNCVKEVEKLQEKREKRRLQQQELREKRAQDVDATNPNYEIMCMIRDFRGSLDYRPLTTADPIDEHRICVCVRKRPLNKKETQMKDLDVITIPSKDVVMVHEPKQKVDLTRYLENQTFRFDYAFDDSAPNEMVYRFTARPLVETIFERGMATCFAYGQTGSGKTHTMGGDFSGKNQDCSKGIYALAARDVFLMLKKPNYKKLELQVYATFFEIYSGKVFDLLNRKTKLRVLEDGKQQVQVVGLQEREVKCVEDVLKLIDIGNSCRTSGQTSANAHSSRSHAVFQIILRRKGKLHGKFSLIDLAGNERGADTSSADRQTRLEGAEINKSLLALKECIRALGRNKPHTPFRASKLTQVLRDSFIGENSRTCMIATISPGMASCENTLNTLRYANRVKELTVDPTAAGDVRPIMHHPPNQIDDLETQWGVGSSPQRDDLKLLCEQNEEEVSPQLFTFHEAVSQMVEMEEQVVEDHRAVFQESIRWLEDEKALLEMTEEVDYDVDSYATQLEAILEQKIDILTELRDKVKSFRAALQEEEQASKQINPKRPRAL
inactive: alvocidib 0.153 | [5] 0.192 | gandotinib -0.059 | [6] -0.059

MAPK7 (UniProt Q13164)
inactive: alvocidib 0.069 | [1] 0.002 | encorafenib -0.03 | [3] -0.114 | [4] 0.157 | lapatinib -0.145 | crizotinib 0.246 | [5] -0.083 | gandotinib 0.161 | tozasertib -0.029 | doramapimod 0.01 | [6] -0.099

MAP4K4 isoform 6 (UniProt O95819)
inactive: Tubastatin A 0.024 | [1] -0.067 | [2] -0.016 | encorafenib 0.207 | [3] -0.034 | [4] -0.058 | lapatinib -0.002 | pictilisib -0.092 | duvelisib -0.038 | tozasertib 0.102 | bafetinib 0.016

MEX3A (UniProt A1L020)
Chain of UniProt A1L020 (A1L020 whole entry, looked up): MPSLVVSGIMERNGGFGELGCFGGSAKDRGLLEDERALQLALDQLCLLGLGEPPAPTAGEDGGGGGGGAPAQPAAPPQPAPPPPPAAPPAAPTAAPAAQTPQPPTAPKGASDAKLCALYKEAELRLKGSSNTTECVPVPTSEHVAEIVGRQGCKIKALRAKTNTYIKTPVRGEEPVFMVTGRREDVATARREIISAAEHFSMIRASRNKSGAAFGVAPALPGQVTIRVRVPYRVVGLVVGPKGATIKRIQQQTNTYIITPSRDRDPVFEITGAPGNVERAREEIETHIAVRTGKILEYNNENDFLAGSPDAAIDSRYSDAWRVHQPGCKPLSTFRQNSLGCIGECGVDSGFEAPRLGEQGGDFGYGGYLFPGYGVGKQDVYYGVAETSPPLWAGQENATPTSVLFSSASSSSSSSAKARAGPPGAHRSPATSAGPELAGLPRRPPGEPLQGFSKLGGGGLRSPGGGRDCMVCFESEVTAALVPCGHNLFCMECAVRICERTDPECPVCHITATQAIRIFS
inactive: Tubastatin A 0.037 | defactinib -0.068 | [2] 0.037 | alisertib -0.097 | gefitinib 0.207 | duvelisib 0.196

KMT2B (UniProt Q9UMN6)
inactive: [1] -0.083 | [2] 0.246 | encorafenib 0.127 | [3] -0.008 | crizotinib 0.073 | duvelisib -0.034 | tozasertib 0.073 | doramapimod -0.033

MCMBP isoform 2 (UniProt Q9BTE3)
Chain of UniProt Q9BTE3 (Q9BTE3 whole entry, looked up): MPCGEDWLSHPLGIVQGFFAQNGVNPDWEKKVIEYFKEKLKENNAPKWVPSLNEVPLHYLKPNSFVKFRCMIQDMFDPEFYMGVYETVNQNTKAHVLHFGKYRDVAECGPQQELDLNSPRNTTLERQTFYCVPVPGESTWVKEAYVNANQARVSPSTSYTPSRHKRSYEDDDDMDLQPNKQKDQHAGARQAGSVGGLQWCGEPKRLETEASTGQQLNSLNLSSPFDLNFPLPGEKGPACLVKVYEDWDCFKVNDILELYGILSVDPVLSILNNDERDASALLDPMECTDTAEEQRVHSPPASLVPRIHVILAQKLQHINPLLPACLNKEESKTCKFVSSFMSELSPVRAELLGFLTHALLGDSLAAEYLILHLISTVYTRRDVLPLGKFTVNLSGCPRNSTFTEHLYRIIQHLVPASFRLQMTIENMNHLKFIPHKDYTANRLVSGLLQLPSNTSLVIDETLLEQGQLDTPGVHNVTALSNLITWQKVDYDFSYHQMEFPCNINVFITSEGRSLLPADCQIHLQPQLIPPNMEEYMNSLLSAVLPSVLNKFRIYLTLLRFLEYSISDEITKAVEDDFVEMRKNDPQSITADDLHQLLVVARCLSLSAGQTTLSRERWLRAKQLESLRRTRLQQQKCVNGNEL
inactive: Tubastatin A -0.142 | [1] 0.102 | defactinib 0.089 | [2] 0.199 | encorafenib -0.015 | [3] 0.124 | alisertib 0.067 | [4] -0.091 | gefitinib -0.082 | lapatinib 0.154 | pictilisib -0.179 | crizotinib 0.14 | duvelisib -0.03 | tozasertib 0.013 | doramapimod -0.092 | bafetinib 0.235

METTL21A (UniProt Q8WXB1)
Chain of UniProt Q8WXB1 (Q8WXB1 whole entry, looked up): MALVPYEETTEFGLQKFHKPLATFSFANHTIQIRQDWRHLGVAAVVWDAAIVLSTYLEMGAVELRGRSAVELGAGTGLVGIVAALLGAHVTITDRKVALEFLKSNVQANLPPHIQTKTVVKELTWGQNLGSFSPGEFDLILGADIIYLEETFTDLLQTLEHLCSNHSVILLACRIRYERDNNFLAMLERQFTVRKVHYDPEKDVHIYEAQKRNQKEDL
inactive: alvocidib 0.009 | Tubastatin A 0.052 | [1] 0.087 | [2] 0 | alisertib 0.004 | [4] 0.011 | gefitinib -0.028 | lapatinib 0.004 | pictilisib 0.06 | crizotinib -0.043 | [5] -0.083 | duvelisib 0.131 | gandotinib 0.038 | doramapimod -0.081 | bafetinib -0.04 | [6] 0.016

MAP4K4 isoform 3 (UniProt O95819)
inactive: Tubastatin A -0.016 | [1] -0.028 | defactinib 0.03 | [2] -0.08 | encorafenib -0.075 | [3] -0.014 | [4] 0.035 | gefitinib -0.051 | lapatinib -0.061 | pictilisib -0.049 | [5] 0.201 | duvelisib 0.078 | gandotinib -0.088 | tozasertib 0.014 | doramapimod 0.087 | bafetinib 0.03 | [6] -0.01

MAPK12 (UniProt P53778)
Chain of UniProt P53778 (P53778 whole entry, looked up): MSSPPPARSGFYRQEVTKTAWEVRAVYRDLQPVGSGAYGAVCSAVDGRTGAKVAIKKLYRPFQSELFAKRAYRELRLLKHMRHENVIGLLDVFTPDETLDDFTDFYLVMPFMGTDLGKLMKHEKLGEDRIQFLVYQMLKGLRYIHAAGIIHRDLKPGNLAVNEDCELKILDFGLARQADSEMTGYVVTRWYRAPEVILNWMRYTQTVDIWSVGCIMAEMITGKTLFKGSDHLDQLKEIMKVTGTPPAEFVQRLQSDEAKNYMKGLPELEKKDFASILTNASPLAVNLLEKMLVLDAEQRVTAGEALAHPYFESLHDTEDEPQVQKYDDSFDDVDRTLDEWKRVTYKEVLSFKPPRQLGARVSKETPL
active: [5] 0.868
inactive: Tubastatin A 0.022 | [1] 0.025 | defactinib -0.077 | [2] 0.054 | encorafenib -0.001 | [3] 0.035 | alisertib -0.114 | gefitinib -0.057 | pictilisib 0.059 | duvelisib -0.061 | gandotinib -0.15 | tozasertib 0.248 | bafetinib 0 | [6] -0.163

LGALS3BP (UniProt Q08380)
active: [2] -0.571
inactive: alvocidib -0.187 | [1] -0.234 | defactinib -0.133 | encorafenib 0.023 | [3] 0.082 | alisertib -0.074 | [4] 0.092 | gefitinib 0.019 | lapatinib -0.239 | crizotinib 0.204 | [5] 0.035 | duvelisib -0.149 | gandotinib 0.197 | tozasertib 0.115 | doramapimod -0.087 | [6] 0.53
